Hits are enriched below; roughly 14% of the tested compounds scored in any of these assays.
HSD17B inhib: inhibitors of human HSD17B10 dehydrogenase; Potency, µM (top dose mostly 57.1 µM), inactives show top-dose activity change, negative = inhibition, actives largely listed as inhibitors; recombinant HSD17B10, NADH fluorescence kinetic; 7.6% of 75,000 active; Q99714; AID 893;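 note: the protocol describes HADH2 (HSD17B10) and not the HSD17B4 of the title; potency is the fitted concentration of half-maximal effect; % is set by controls: 0 for no effect and ±100 for the full control effect; nearly all actives have a fitted effect of over 70% in size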
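20 nM HADH2, pH 9.0 Tris/Tween; cpd preinc 15 min RT; start w/ 1 mM NAD+ + 90 uM b-hydroxybutyryl-CoA; kinetic fluor ex360/em450 q30s x 4 min; delta last-first.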
CRE-bla Fsk: alters forskolin-stimulated CRE reporter signaling in CHO cells. CHO CRE-bla reporter (cAMP response element driving beta-lactamase), forskolin EC10, beta-lactamase ratio. 2.5% of 71,000 active. Potency, µM (titrated, usually from 38.2 µM), without a hit: at the highest dose activity change, negative = inhibition, actives largely listed as activators; active = well fitted activation curve with a large enough effect in the signal ratio, with a control signal flat, not every such curve was filed as active; inconclusive = small, poorly fitted or top-dose-only effect, or effect the other way, or a change in a side signal; the % refers to the signal ratio; note: potency is the fitted concentration of half-maximal effect; % of control where 0% means no effect
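Cells were plated overnight at 37 °C, exposed to compound titrations plus EC10 NKH 477 for 3 h, then given CCF4 dye for 2 h at room temperature. Blue/green (460/530 nm) ratio was converted to %Activity and AC50 values calculated.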
4-MU autofl: compounds fluorescent in 4-MU spectral region | 11% of 59,000 active | compound autofluorescence, 340/450 nm, 4-MU equivalents; hits give high values | AID 589 | max dye-equivalent concentration, M; in the data active = max dye-equivalent concentration above about 10 nM; inconclusive = mostly about 1.1 nM to 9.6 nM
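Compounds in 100 mM Tris, pH 8.0, sat 15 min at room temperature before fluorescence was read at 340 nm excitation/450 nm emission; a per-plate six-point 4-MU standard curve converted signals to dye-equivalent concentration at each compound concentration.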
A350 autofl: compound fluoresces in the Alexa 350 spectral region | Compound autofluorescence, 340/450 nm, Alexa 350 dye-equivalents; hits give high values | max dye-equivalent concentration, M | 11% of 59,000 active; in the data active = max dye-equivalent concentration above about 10 nM; inconclusive = mostly about 1.1 nM to 9.6 nM
HADH2 inh: HADH2 (human) dehydrogenase inhibition; recombinant HADH2, NADH fluorescence, beta-hydroxybutyryl-CoA; 3.4% of 73,000 active; AID 886; Potency, µM (highest dose often 57.1 µM), for the others: top-dose activity change, negative = inhibition, hits mostly inhibitors; Q99714; note: potency is the fitted concentration of half-maximal effect; % is set by controls: 0 for no effect and ±100 for the full control effect; nearly all actives have a fitted effect of over 60% in size
Target sequence (Q99714 whole entry, looked up, one chain of several): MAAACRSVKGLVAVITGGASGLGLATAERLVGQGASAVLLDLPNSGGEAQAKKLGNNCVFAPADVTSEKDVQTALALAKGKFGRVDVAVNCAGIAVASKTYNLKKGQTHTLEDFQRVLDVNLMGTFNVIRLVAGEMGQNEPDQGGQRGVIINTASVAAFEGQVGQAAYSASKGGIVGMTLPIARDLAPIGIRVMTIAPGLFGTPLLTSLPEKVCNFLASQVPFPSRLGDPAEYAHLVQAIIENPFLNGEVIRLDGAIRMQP
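His-tagged recombinant enzyme from E. coli, 20 nM, preincubated 15 min RT with compound; reaction started with 1 mM NAD+ and 90 uM beta-hydroxybutyryl-CoA in 100 mM Tris-HCl pH 9.0. NADH fluorescence (ex 360/em 450) read over 4 min; last-minus-first difference.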
AID923: qHTS Assay for Allosteric/Competitive Inhibitors of Caspase-1: Spectroscopic Profiling in AFC Spectral Region. Potency, µM (highest dose often 57.5 µM), inactives show at the highest dose fluorescence increase, most hits filed as activators. compound fluorescence, AFC spectral region (405/520 nm). 1.1% of 75,000 active; note: potency is the fitted concentration of half-maximal effect; 0% is about no effect
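Baseline compound fluorescence (AFC region, 405 nm ex/520 nm em) taken from the intercept of kinetic reads with 50 nM caspase-1 and 5 uM Ac-WEHD-AFC; normalized to an on-plate AFC standard curve; compounds titrated up to 57 uM.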
* marks the source's active call; other numbers are inactive results. Unless noted, calls come from the whole dose curve; as a rule, active = well fitted curve in the direction sought with a large enough effect; inconclusive = small, poorly fitted or top-dose-only effect, or another doubt; inactive = no such curve, though single readings can be large; an effect the other way counts as inactive or inconclusive.

`CC(C)(CO)NC(=O)CCCOc1ccc(Cl)cc1Cl` gave HSD17B inhib 7.0%, CRE-bla Fsk 4.9%, HADH2 inh 1.8% and AID923 1.8%.
For CCCn1c(C)nc2c(Nc3ccccc3)nc(C)nc21 the results were HSD17B inhib -2.7%, CRE-bla Fsk 12.6µM*, HADH2 inh -6.9% and AID923 0.3%.
For Cc1cccc(Nc2ncc3c(n2)CC(c2ccco2)CC3=O)c1 (stereo unspecified) the results were HSD17B inhib inconclusive, CRE-bla Fsk 29.7%, 4-MU autofl 1.44e-08M*, A350 autofl inconclusive, HADH2 inh -12.5% and AID923 1.8%.
Screening C[C@H](O)[C@H](O)[C@@H](O)c1cnc2nc(N)[nH]c(=O)c2n1 returned CRE-bla Fsk -1.3%, 4-MU autofl 5.18e-07M*, A350 autofl 5.29e-07M* and HADH2 inh 25.1µM*.
For COCCOC(=O)c1[nH]c2c(c1C)C(=O)CC(c1cc(OC)ccc1OC)C2 (stereo unspecified) the results were HSD17B inhib 9.3%, CRE-bla Fsk inconclusive, HADH2 inh 6.5% and AID923 -3.5%.
COc1cc(NC(=O)c2ccco2)c(OC)cc1NC(=O)CCC(=O)Nc1cc(C)cc(C)c1 was read as HSD17B inhib inconclusive, CRE-bla Fsk 16.7%, 4-MU autofl 2.01e-08M*, A350 autofl 1.97e-08M*, HADH2 inh 6.1% and AID923 -1.1%.
For CC1CC(C)CN(Cc2nc3c(c(=O)n(C)c(=O)n3C)n2Cc2ccccc2Cl)C1 (stereo unspecified) the results were HSD17B inhib 25.1µM*, CRE-bla Fsk 4.7%, HADH2 inh inconclusive and AID923 -2.1%.
For COc1ccc(-c2nsc3c(N4CCCC4)ncnc23)cc1 the results were HSD17B inhib -0.8%, CRE-bla Fsk 13.3%, 4-MU autofl 9.47e-08M*, A350 autofl 7.19e-08M*, HADH2 inh -3.3% and AID923 1.1%.
`Cc1ccc(Nc2ncc3c(n2)CC(c2ccco2)CC3=O)c(C)c1` (stereo unspecified) gave HSD17B inhib 31.6µM*, CRE-bla Fsk -8.5%, 4-MU autofl inactive, A350 autofl inconclusive, HADH2 inh inconclusive and AID923 3.3%.
`Fc1cccc(CSc2ncnc3c2oc2ccccc23)c1` gave HSD17B inhib 1.6%, CRE-bla Fsk inconclusive, 4-MU autofl inactive, A350 autofl inactive, HADH2 inh -11.1% and AID923 0.8%.
`Cc1ccc(NC(=O)CSCC(=O)Nc2ncc3c(n2)CC(c2ccco2)CC3=O)cc1` (stereo unspecified) gave HSD17B inhib 0.4%, CRE-bla Fsk -5.9%, 4-MU autofl inactive, A350 autofl inactive, HADH2 inh -14.8% and AID923 -1.7%.
Oc1ccc(-c2nc3ncccn3c2Nc2ccc3c(c2)OCCO3)cc1 was read as HSD17B inhib -10.3%, CRE-bla Fsk -19.1%, 4-MU autofl inactive, A350 autofl inactive, HADH2 inh 6.5% and AID923 -1.6%.
For CCCCOC(=O)CSc1nc2c(cc1C#N)C(=O)CC(C)(C)C2 the results were HSD17B inhib -5.4%, CRE-bla Fsk 5.0%, 4-MU autofl inactive, A350 autofl inactive, HADH2 inh -4.6% and AID923 -2.1%.
For CCC(=O)Nc1ccc(NC(=O)c2ccco2)c(OC)c1 the results were HSD17B inhib -2.7%, CRE-bla Fsk -2.5%, 4-MU autofl inactive, A350 autofl inactive, HADH2 inh 4.9% and AID923 -2.3%.
Screening COc1ccc2c(c1)OC1(O)COc3cc(OC)c(OC)cc3C1=C2 (stereo unspecified) returned HSD17B inhib 25.1µM* and AID923 -4.4%.
`COc1ccc(OC)c2sc(N3CCCCC3)nc12` gave HSD17B inhib 0.0%, CRE-bla Fsk inconclusive, 4-MU autofl inconclusive, A350 autofl inconclusive, HADH2 inh 5.1% and AID923 -0.7%.
Screening Cc1ccc(S(=O)(=O)NCc2ccco2)cc1C returned HSD17B inhib 1.0%, CRE-bla Fsk -1.5%, HADH2 inh -3.1% and AID923 0.3%.
Cn1cccc1C(=O)Nc1nc(-c2ccccn2)cs1 was read as HSD17B inhib -13.2%, CRE-bla Fsk 13.3%, 4-MU autofl inactive, A350 autofl inactive, HADH2 inh 6.31µM* and AID923 0.9%.
`COC(=O)C1(C)Nc2ccccc2C(=O)N1c1ccccc1OC` (stereo unspecified) gave HSD17B inhib 31.6µM*, CRE-bla Fsk -2.2%, HADH2 inh 25.1µM* and AID923 1.9%.
Screening CCc1nc(N2CCCCC2C)c2oc3ccccc3c2n1 (stereo unspecified) returned HSD17B inhib -5.7%, CRE-bla Fsk 2.51µM*, 4-MU autofl inactive, A350 autofl inactive, HADH2 inh -1.9% and AID923 -2.2%.
COc1c(Br)cc(Br)cc1/C=N/n1c(C)nnc1C was read as HSD17B inhib 0.9%, CRE-bla Fsk -22.3%, 4-MU autofl inconclusive, A350 autofl inconclusive, HADH2 inh 0.5% and AID923 1.6%.
`Cn1c(C(=O)NCc2ccccn2)cc2c(=O)n(C)c3ccccc3c21` gave HSD17B inhib 25.1µM*, CRE-bla Fsk 5.01µM*, HADH2 inh 9.7% and AID923 0.4%.
OC(CN1C2=NCCN2c2ccccc21)c1ccc(Br)cc1 (stereo unspecified) was read as HSD17B inhib -1.2%, CRE-bla Fsk -0.3%, 4-MU autofl inactive, A350 autofl inconclusive, HADH2 inh 5.2% and AID923 1.2%.
`Cc1ccc(-n2cc3c(=O)n(C)c(=O)n(C)c3c2)cc1C` gave HSD17B inhib -2.7%, CRE-bla Fsk 4.1%, 4-MU autofl inactive, A350 autofl inactive, HADH2 inh -10.7% and AID923 0.5%.
For C1CCc2c(nc3nnnn3c2N2CCOCC2)C1 the results were HSD17B inhib 9.6%, CRE-bla Fsk 4.1%, 4-MU autofl inactive, A350 autofl inactive, HADH2 inh -1.0% and AID923 0.5%.
`Cn1c(C(=O)O)c(CC(=O)Nc2ccc3c(c2)OCCO3)c2ccccc21` gave HSD17B inhib -0.2%, CRE-bla Fsk -3.0%, 4-MU autofl 2.55e-08M*, A350 autofl 2.47e-08M*, HADH2 inh -0.5% and AID923 0.2%.

Compound activity deposited in PubChem by National Center for Advancing Translational Sciences (NCATS).
